Test systems include T-47D breast; BT-549 breast; MDA-MB-435 melanoma; SW-620 colon; MCF7 breast; HCT-116 colon; HCC-2998 colon; KM12 colon.
What all share (test): NCI-60 one-dose screen, 48 h (100 = growth as untreated, 0 = no growth, -100 = all killed)
Conditions in all cases: 10 µM unless noted

Data on 16 molecules can be found in PubChem BioAssay (NCI).

The panel holds about 83,000 compounds, 20% with a hit somewhere; the sample as a whole holds those more often.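 Testing used 96-well plates and a 48-hour single-concentration exposure. Example: -40 means 40% of the starting cells died.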 Unmarked numbers belong to inactive results. Calls of active or inactive are those of the source. How the source made its calls: active means growth percent below 10; inactive means the rest.

For the molecule `O=C1Nc2ccc(C(=O)O)cc2/C1=N/c1nnc(Sc2ccccc2)s1`, the growth with T-47D breast was 103%; in the experiment with BT-549 breast, 123%; in the experiment with MDA-MB-435 melanoma it was 102%; in the experiment with SW-620 colon, 103%; with MCF7 breast, 101%; in the experiment with HCT-116 colon, 104%. For the same molecule, the growth with HCC-2998 colon is 112%; with KM12 colon, 99.9%.

`COc1cc(C2CC(c3ccc(Nc4nc(Nc5ccc(Cl)cc5)nc(Nc5ccc(Cl)cc5)n4)cc3)=NN2C(C)=O)cc(OC)c1OC` (stereo not drawn): the growth with T-47D breast was 69.2%; in the experiment on BT-549 breast, 104%; with MDA-MB-435 melanoma, 89.1%; in the experiment with SW-620 colon it was 106%; in the experiment on MCF7 breast it was 89%; in the experiment on HCT-116 colon it was 84.9%. Besides, the growth is 100% with HCC-2998 colon and 106% in the experiment with KM12 colon.

Take `CCN1C(=S)N(c2ccccc2)C2NC(=S)N(/N=C/C=C/c3ccccc3OC)C21` (stereo not drawn): the growth with T-47D breast was 66.7%; in the experiment with BT-549 breast it was 9.74% (active); in the experiment on MDA-MB-435 melanoma, -31% (active); with SW-620 colon it was 18.3%; with MCF7 breast, 16.7%; in the experiment on HCT-116 colon, 10.5%. For the same molecule, the growth with HCC-2998 colon was 17.2%; in the experiment with KM12 colon, 7.72% (active).

Regarding `N#CC1=C(c2ccccc2)Nc2c(c(-c3ccc(Cl)cc3)nn2-c2ccccc2)C12C(=O)Nc1ccc(Cl)cc12` (stereo not drawn), the growth with T-47D breast was 55.8%; in the experiment with BT-549 breast, 76.2%; in the experiment on MDA-MB-435 melanoma it was 45.3%; with SW-620 colon, 85.9%; in the experiment with MCF7 breast it was 54.9%; in the experiment with HCT-116 colon, 65.5%. In addition, the growth was 90.6% with HCC-2998 colon and 83% with KM12 colon.

Consider `Nc1ncnc2c1N=C(c1ccc(Br)cc1)CC(c1cccc(Nc3ccnc4cc(C(F)(F)F)ccc34)c1)N2` (stereo not drawn), for which the growth with T-47D breast is 68.6%; with BT-549 breast, 105%; in the experiment on MDA-MB-435 melanoma, 38.3%; in the experiment on SW-620 colon, 64.1%; in the experiment with MCF7 breast it was 22%; with HCT-116 colon it was 32.8%. Also, the growth was 67.2% in the experiment with HCC-2998 colon and 60.2% in the experiment with KM12 colon.

`CCOC(=O)C1=C(c2ccccc2)N=C2SC=C(c3ccc(Cl)cc3)N2C1c1ccc(Cl)cc1` (stereo not drawn): the growth with T-47D breast is 52.4%; in the experiment on BT-549 breast it was 87.5%; in the experiment on MDA-MB-435 melanoma, 93.2%; with SW-620 colon it was 81.8%; in the experiment with MCF7 breast, 69.5%; in the experiment on HCT-116 colon, 63%. Moreover, the results for the growth in the experiment with HCC-2998 colon and in the experiment on KM12 colon were 86.2% and 72.5%, respectively.

For `CCCCCC(/C=N\NC(=S)N/N=C/C(=C/c1ccccc1)CCCCC)=C\c1ccccc1`, the growth in the experiment with T-47D breast was 83.9%; in the experiment with BT-549 breast, 83.4%; with MDA-MB-435 melanoma it was 81.6%; in the experiment on SW-620 colon, 81.2%; in the experiment on MCF7 breast, 75.9%; in the experiment on HCT-116 colon, 53.3%. For the same molecule, the growth with HCC-2998 colon was 64.6%; with KM12 colon, 66.7%.

Consider `CC(C)(C)CC(C)(C)NC(=O)Nc1ncccc1OCc1ccccc1`, for which the growth in the experiment with T-47D breast was 72%; in the experiment on BT-549 breast, 98.2%; with MDA-MB-435 melanoma it was 99.7%; in the experiment on SW-620 colon it was 98.6%; in the experiment on MCF7 breast it was 80.6%; with HCT-116 colon, 75.2%. Besides, the figures for the growth in the experiment on HCC-2998 colon and in the experiment with KM12 colon were 92.9% and 94.5%, respectively.

In the case of `O=C(/C=C/c1ccco1)Nc1ncc(Cc2cccc(C(F)(F)F)c2)s1`, the growth in the experiment with T-47D breast was 21.5%; in the experiment with BT-549 breast, 8.55% (active); in the experiment on MDA-MB-435 melanoma, -49.6% (active); in the experiment on SW-620 colon, 18.4%; in the experiment on MCF7 breast, 12.9%; in the experiment on HCT-116 colon, 7.05% (active). The growth in the experiment with HCC-2998 colon was 12.2%; with KM12 colon, 4.7% (active).

`Cc1csc(Nc2nc(-c3ccccn3)nc(C(Cl)(Cl)Cl)n2)n1`: the growth was 78.8% in the experiment on T-47D breast; 110% in the experiment on BT-549 breast; 82.3% in the experiment with MDA-MB-435 melanoma; 86.3% in the experiment with SW-620 colon; 84.2% in the experiment with MCF7 breast; 75% in the experiment on HCT-116 colon. The growth in the experiment on HCC-2998 colon is 107%; with KM12 colon, 82.8%.

Consider `CCN(CC)CC(O)COc1c(Br)c(Br)c(Br)c2c1OC(C)(C)C2` (stereo not drawn), for which the growth with T-47D breast was 69.5%; in the experiment on BT-549 breast, 95.6%; with MDA-MB-435 melanoma, 1.3% (active); with SW-620 colon it was -65.9% (active); in the experiment with MCF7 breast, 73.2%; in the experiment with HCT-116 colon it was 45.5%. Moreover, the growth is 76% in the experiment on HCC-2998 colon and 53.8% with KM12 colon.

On to `Cc1cccc(/C=C/c2c(C(=O)/C=C/c3ccccc3)c(C)nc3ccccc23)c1`, for which the growth was -4.51% (active) with T-47D breast; 2.21% (active) in the experiment with BT-549 breast; -66% (active) with MDA-MB-435 melanoma; -14% (active) with SW-620 colon; 3.87% (active) in the experiment with MCF7 breast; -56.3% (active) in the experiment on HCT-116 colon. Moreover, the growth was -84.5% (active) in the experiment with HCC-2998 colon and -52.7% (active) with KM12 colon.

As for `Cc1ccc(/C=C2\COc3ccc(O)cc3C2=O)cc1`, the growth was 88.9% with T-47D breast; 79.1% with BT-549 breast; 75.8% with MDA-MB-435 melanoma; 47.9% with SW-620 colon; 12.8% in the experiment with MCF7 breast; 59.5% with HCT-116 colon. Moreover, the growth in the experiment with HCC-2998 colon was 112%; with KM12 colon it was 46.6%.

As for `O=C1NC(=O)C(Cc2ccc(OCc3ccc(-c4ccc(Cl)cc4Cl)cc3)cc2)S1` (stereo not drawn), the growth was 16.1% in the experiment with T-47D breast; 37.9% with BT-549 breast; 24.5% in the experiment with MDA-MB-435 melanoma; 67.9% with SW-620 colon; 28.5% in the experiment with MCF7 breast; 38.6% with HCT-116 colon. The growth in the experiment on HCC-2998 colon is 60.8%; in the experiment on KM12 colon, 47.7%.

As to `CC(=O)Oc1ccc(/C(=C(\C)c2ccc(Cl)cc2)c2ccc(OCCN3CCCCC3)cc2)cc1`, the growth with T-47D breast is 29.8%; in the experiment with BT-549 breast it was 73.5%; with MDA-MB-435 melanoma it was -5.9% (active); in the experiment on SW-620 colon, 66.7%; with MCF7 breast, 3.38% (active); in the experiment on HCT-116 colon, 32.4%. Moreover, the figures for the growth with HCC-2998 colon and in the experiment with KM12 colon were -4.12% (active) and 24%, respectively.

Turning to `c1ccc(Cn2cc3c(c2)-c2oncc2CC3)cc1`, the growth was 42.1% in the experiment with T-47D breast; 82.9% in the experiment on BT-549 breast; -34.7% (active) with MDA-MB-435 melanoma; 23.9% in the experiment with SW-620 colon; 18.8% in the experiment with MCF7 breast; 9.28% (active) with HCT-116 colon. The growth is 4.68% (active) in the experiment with HCC-2998 colon and 13.6% in the experiment with KM12 colon.
